This is part of a sample that, as a whole, favours compounds with a hit. Of some 83,000 tested, about 20% had one in any assay.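 Each cell line was grown in a 96-well plate and treated with one concentration of compound for 48 hours. Values below 10 were considered active.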 Unmarked numbers belong to inactive results. The source made the active and inactive calls.
Legend:
Assay in all cases: NCI-60 one-dose screen, 48 h (100 = growth as untreated, 0 = no growth, -100 = all killed)
Details in all cases: 10 µM unless noted
SR leukemia = test system: SR leukemia
RPMI-8226 leukemia = test system: RPMI-8226 leukemia
OVCAR-8 ovarian = test system: OVCAR-8 ovarian
OVCAR-5 ovarian = test system: OVCAR-5 ovarian
OVCAR-4 ovarian = test system: OVCAR-4 ovarian
SK-OV-3 ovarian = test system: SK-OV-3 ovarian
IGROV1 ovarian = test system: IGROV1 ovarian
OVCAR-3 ovarian = test system: OVCAR-3 ovarian
HS 578T breast = test system: HS 578T breast
NCI/ADR-RES ovarian = test system: NCI/ADR-RES ovarian
T-47D breast = test system: T-47D breast
BT-549 breast = test system: BT-549 breast
MDA-MB-435 melanoma = test system: MDA-MB-435 melanoma
SW-620 colon = test system: SW-620 colon
MCF7 breast = test system: MCF7 breast
HCT-116 colon = test system: HCT-116 colon
HCC-2998 colon = test system: HCC-2998 colon
KM12 colon = test system: KM12 colon

SMILES	growth (SR leukemia)	growth (RPMI-8226 leukemia)	growth (OVCAR-8 ovarian)	growth (OVCAR-5 ovarian)	growth (OVCAR-4 ovarian)	growth (SK-OV-3 ovarian)	growth (IGROV1 ovarian)	growth (OVCAR-3 ovarian)	growth (HS 578T breast)	growth (NCI/ADR-RES ovarian) [%]	growth (T-47D breast)	growth (BT-549 breast)	growth (MDA-MB-435 melanoma)	growth (SW-620 colon)	growth (MCF7 breast)	growth (HCT-116 colon)	growth (HCC-2998 colon)	growth (KM12 colon)
FC(F)(F)c1[nH]ncc1-c1nc2c(N3CCCCC3)cc3[nH]ncc3c2c2c1CCCC2	-4.82% (active)	-6.13% (active)	7.14% (active)	6.62% (active)	24.3%	-25% (active)	-8.41% (active)	-2.67% (active)	-11.8% (active)	44.8	-4.06% (active)	-52.7% (active)	10.8%	6.31% (active)	3.33% (active)	3.74% (active)	-8.43% (active)	11.1%
CCSC1=CC(=O)c2ccccc2C1=O	37.6%	45.7%	49.4%	116%	-95.2% (active)	95.6%	59.5%	-26.7% (active)	94.8%	71.8	-41.9% (active)	91.4%	80.2%	54.9%	12.9%	2.56% (active)	117%	93.8%
CN1CCN(CCOc2ccc(-c3cnc4c(-c5ccc(C(F)(F)F)cc5)cnn4c3)cc2)CC1	-8.03% (active)	1.38% (active)	27.2%	79.7%	57.2%	85.6%	38.8%	-3.51% (active)	56%	52.8	27.1%	47.8%	11.8%	-63.1% (active)	10.3%	-55.3% (active)	33.1%	-28.1% (active)
Cc1ccc(C(=O)c2ccc(CC(=O)N/N=C/c3ccc(O)cc3O)n2C)cc1	17.3%	48.4%	48.4%	63.4%	20.7%	45.1%	41.7%	37.2%	74.9%	34.6	50.2%	50.8%	63.1%	42.2%	39.2%	34.9%	59.6%	36.1%
Cc1nn(-c2ccccc2)c(N2CCCCC2)c1/C=N/NC(=O)Cn1c(=O)sc2ccccc21	93.9%	65%	81.1%	82.9%	79.3%	89%	67.2%	81.9%	78.7%	74.9	60.3%	79.9%	87.9%	81%	67.3%	77.1%	68.4%	54%
CC(C)(CO)N(CCO)CCO	99.5%	95%	110%	93.1%	110%	109%	113%	112%	113%	102	112%	101%	108%	111%	100%	106%	105%	106%
CCN(CC)CCN(CCN(CC)CC)c1ccccc1	111%	103%	91.4%	94.3%	101%	92.7%	90%	109%	89.2%	100	89.3%	54.3%	103%	95.8%	100%	74.6%	91.5%	108%
O=C1OCC2=C1C(c1cccc(F)c1)c1cc3c(cc1N2CCO)OCO3 (stereo unspecified)	16.7%	17.5%	34.5%	63.6%	57.3%	19.5%	40%	2.41% (active)	17.8%	25.4	21.3%	32.8%	-0.149% (active)	15.8%	20%	18.2%	77%	25.3%
Cc1ccc(O)c(NC(=O)c2ccc(CNc3ccnc(C(F)(F)F)c3)cc2)c1	36.4%	15.2%	69.6%	76.9%	53.1%	82%	51.4%	140%	85.4%	50.3	82.3%	52.3%	39.6%	87%	37.6%	66.4%	27.7%	72.3%
OC(c1ccccc1)(c1ccccc1)c1ccccc1-c1ccccc1	95.2%	82.9%	96.7%	94.7%	80.4%	86.6%	91.2%	101%	94.2%	85.5	69.8%	104%	108%	82.4%	83.5%	72.1%	88.5%	93.6%
CC(=O)Nc1c(Cl)cc(Cl)c2c1Cc1cc([N+](=O)[O-])ccc1-2	47.9%	87.1%	74.8%	108%	9.59% (active)	87.3%	91.2%	80.5%	65.4%	83.5	70.6%	92.7%	85.9%	80.6%	76.8%	45.8%	94.3%	86.4%
COc1cccc(OC)c1Oc1c(-c2nc3ccccc3s2)c(C)nn1-c1ccccc1	6.99% (active)	57.6%	72.2%	73.8%	63.4%	75.3%	46.5%	89.6%	78.3%	64.7	42.1%	36.3%	88.1%	88%	82.1%	53.8%	81.9%	59.7%
CCOC(=O)c1c(C)nc2ccccc2c1/C=C/c1ccc(OC)cc1	56.6%	41.8%	57.6%	89.1%	54.6%	76.1%	66%	73.9%	81.6%	31.2	22.2%	53.3%	61.7%	85.1%	63.9%	55.7%	77.8%	70.7%
CCn1c2ccc(O)cc2c2c(C)c3c[n+](C(C)C)ccc3c(C)c21	11.9%	27.8%	37.6%	83.6%	43.2%	89.8%	50.8%	19.5%	34.8%	66.5	-15.4% (active)	9.02% (active)	28.5%	25.6%	17.8%	37.3%	42.6%	15%
CN(C)c1ccc(-c2cc(-c3ccc(Nc4nc(Nc5ccc(Cl)cc5)nc(Nc5ccc(Cl)cc5)n4)cc3)nc(N)c2C#N)cc1	40.6%	-27.1% (active)	68%	87.1%	88.5%	102%	55%	88.3%	82.5%	78	41.3%	95.6%	84%	92.8%	41.9%	60.5%	107%	74.1%
C=CCOC(=O)C1=C(C)NC(=O)NC1c1c(Cl)n(C)c2ccccc12 (stereo unspecified)	97.9%	81.3%	102%	96%	103%	94.5%	107%	104%	98.8%	99.2	92.5%	99.1%	103%	98.6%	94.8%	93.4%	104%	102%
CCCCCCCCn1ccc2cc(NC(=O)Cn3cc(CN4CCN(CC)CC4)nn3)ccc21	2.27% (active)	-10.7% (active)	83%	94%	81.5%	99.6%	88.6%	66.8%	86.2%	97.7	58.2%	71.8%	-84% (active)	-43% (active)	38.9%	61.8%	-12.2% (active)	77.8%

— PubChem BioAssay (NCI)
